Consider 20 sequences from paper PMC5700166.

What all share (test): protein-binding microarray (PBM); PBM: ~300 nM protein, 6 mM HEPES pH 7.8, 80 mM KCl, 0.5 mM EDTA, 0.5 mM EGTA, 6% glycerol, 35 ng/ul poly-dIdC, 1% milk, 1 h, room temperature; Ap Aiptasia and Nv Nematostella (sea anemones) / Co Capsaspora / Aq Amphimedon (sponge) / Dm Drosophila / Hu human; RHD is the Rel homology domain; high values mean tight binding
What all share (settings): dsDNA, one strand shown

One test addresses T1, GST-Ap-NF-kB RHD (Exaiptasia pallida (Aiptasia), UniProt A0A913YAJ5 2-422).
T1 sequence: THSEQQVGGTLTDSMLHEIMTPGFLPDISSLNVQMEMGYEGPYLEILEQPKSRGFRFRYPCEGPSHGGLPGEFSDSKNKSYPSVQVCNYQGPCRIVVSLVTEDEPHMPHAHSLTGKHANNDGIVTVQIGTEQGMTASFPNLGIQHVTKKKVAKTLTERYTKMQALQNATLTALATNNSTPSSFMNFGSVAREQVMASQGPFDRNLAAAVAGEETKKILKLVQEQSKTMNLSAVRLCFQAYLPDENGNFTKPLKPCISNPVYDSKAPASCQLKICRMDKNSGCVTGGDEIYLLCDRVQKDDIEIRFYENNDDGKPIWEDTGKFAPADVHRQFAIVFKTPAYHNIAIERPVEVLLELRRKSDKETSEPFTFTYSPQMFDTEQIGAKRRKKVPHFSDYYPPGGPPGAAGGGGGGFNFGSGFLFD

For test [1], the target named is T2, GST-Nv-NF-kB (Cys allele) (Nematostella vectensis, UniProt E5G601 2-411).
T2 sequence: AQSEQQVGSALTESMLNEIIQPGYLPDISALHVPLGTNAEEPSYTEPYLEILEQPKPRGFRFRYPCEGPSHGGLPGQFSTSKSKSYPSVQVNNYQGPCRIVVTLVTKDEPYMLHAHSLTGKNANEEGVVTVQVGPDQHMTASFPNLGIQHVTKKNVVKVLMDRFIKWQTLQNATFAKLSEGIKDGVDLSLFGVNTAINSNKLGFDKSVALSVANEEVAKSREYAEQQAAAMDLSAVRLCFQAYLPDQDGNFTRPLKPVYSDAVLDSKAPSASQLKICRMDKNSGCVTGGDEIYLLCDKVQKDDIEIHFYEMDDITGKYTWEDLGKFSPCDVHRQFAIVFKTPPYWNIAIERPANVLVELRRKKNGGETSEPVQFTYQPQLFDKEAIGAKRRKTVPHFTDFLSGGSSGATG

In the next test the target is T3, GST-Co-NF-kB (Capsaspora owczarzaki, UniProt F1ARL5 200-546).
T3 sequence: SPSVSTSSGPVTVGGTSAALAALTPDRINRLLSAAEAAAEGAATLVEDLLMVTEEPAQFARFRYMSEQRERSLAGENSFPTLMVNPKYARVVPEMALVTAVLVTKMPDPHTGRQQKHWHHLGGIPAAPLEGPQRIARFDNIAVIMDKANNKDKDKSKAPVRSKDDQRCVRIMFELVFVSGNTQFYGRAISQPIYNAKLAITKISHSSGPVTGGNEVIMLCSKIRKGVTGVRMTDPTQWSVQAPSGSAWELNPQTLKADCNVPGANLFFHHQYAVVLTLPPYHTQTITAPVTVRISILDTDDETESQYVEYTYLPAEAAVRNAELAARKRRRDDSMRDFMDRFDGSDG

A further test has as its target T4, GST-Dm-Relish (Drosophila melanogaster, UniProt Q94527 99-473).
T4 sequence: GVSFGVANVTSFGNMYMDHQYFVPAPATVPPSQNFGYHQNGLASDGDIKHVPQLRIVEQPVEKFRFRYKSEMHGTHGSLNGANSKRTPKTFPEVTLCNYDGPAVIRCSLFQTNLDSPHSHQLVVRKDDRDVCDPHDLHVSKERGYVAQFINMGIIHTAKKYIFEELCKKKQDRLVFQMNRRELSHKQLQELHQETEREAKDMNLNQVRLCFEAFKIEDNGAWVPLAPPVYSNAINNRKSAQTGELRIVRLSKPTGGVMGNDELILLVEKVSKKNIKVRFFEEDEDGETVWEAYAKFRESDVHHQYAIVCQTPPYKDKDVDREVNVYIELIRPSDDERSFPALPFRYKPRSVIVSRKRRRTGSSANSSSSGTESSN

For the next test, the target named is T5, GST-Aq-NF-kB (Amphimedon queenslandica, UniProt A9Y5G7 2-389).
T5 sequence: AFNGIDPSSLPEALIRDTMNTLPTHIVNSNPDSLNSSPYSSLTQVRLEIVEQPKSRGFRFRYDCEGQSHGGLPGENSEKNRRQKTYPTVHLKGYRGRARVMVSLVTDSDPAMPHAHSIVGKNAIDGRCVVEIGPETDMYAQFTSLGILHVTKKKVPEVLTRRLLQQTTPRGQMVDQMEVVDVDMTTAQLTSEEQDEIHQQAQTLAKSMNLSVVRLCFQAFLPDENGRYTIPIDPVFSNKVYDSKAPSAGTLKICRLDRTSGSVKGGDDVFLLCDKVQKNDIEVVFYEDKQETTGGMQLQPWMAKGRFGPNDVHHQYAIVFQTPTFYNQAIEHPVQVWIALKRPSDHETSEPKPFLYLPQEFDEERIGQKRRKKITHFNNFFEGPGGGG

Take “CCGATTAACATCAGCACCCCCCCTGATGTTAATCGGGTCTTGATTCGCTTGACGCTGCTG”: the binding signal turned out to be 5.67 z-score with GST-Ap-NF-kB RHD; 3.51 z-score in test [1]; 4.07 z-score with GST-Co-NF-kB; 4.44 z-score with GST-Dm-Relish; 4.32 z-score with GST-Aq-NF-kB.

Turning to “CCGATTAACATCAACACCCCCCCTGATGTTAATCGGGTCTTGATTCGCTTGACGCTGCTG”, the binding signal was found to be 5.32 z-score with GST-Ap-NF-kB RHD; 4.06 z-score in test [1]; 5.33 z-score in the test with GST-Co-NF-kB; 5.81 z-score with GST-Dm-Relish; 4.43 z-score with GST-Aq-NF-kB.

In the case of “CCGATTAACATCAAATTCCCAGCTGATGTTAATCGGGTCTTGATTCGCTTGACGCTGCTG”, the binding signal turned out to be 1.68 z-score with GST-Ap-NF-kB RHD; 3.6 z-score in test [1]; 3.28 z-score in the test with GST-Co-NF-kB; 3.73 z-score with GST-Dm-Relish; 2.48 z-score with GST-Aq-NF-kB.

Regarding “CCGATTAACATCAGGAAATCCCATGATGTTAATCGGGTCTTGATTCGCTTGACGCTGCTG”, the binding signal worked out at 4.15 z-score with GST-Ap-NF-kB RHD; 3.68 z-score in test [1]; 1.17 z-score in the test with GST-Co-NF-kB; 8.1 z-score with GST-Dm-Relish; 5.09 z-score in the test with GST-Aq-NF-kB.

On to “CCGATTAACATCACCCCTCCCCATGATGTTAATCGGGTCTTGATTCGCTTGACGCTGCTG”, for which the binding signal stood at 3.7 z-score in the test with GST-Ap-NF-kB RHD; 2.55 z-score in test [1]; 3.58 z-score with GST-Co-NF-kB; 3.67 z-score with GST-Dm-Relish; 2.92 z-score with GST-Aq-NF-kB.

“CCGATTAACATCAAGAATTCCCGTGATGTTAATCGGGTCTTGATTCGCTTGACGCTGCTG”: the binding signal is 4.85 z-score in the test with GST-Ap-NF-kB RHD; 6.36 z-score in test [1]; 4.23 z-score with GST-Co-NF-kB; 4.9 z-score with GST-Dm-Relish; 5.46 z-score with GST-Aq-NF-kB.

For “CCGATTAACATCAACCCCGTTTCTGATGTTAATCGGGTCTTGATTCGCTTGACGCTGCTG”, the binding signal in the test with GST-Ap-NF-kB RHD is 1.51 z-score; in test [1], 1.29 z-score; with GST-Co-NF-kB it was 1.63 z-score; in the test with GST-Dm-Relish it was 1.65 z-score; with GST-Aq-NF-kB, 2.24 z-score.

As for “CCGATTAACATCAGGCTATCCCCTGATGTTAATCGGGTCTTGATTCGCTTGACGCTGCTG”, the binding signal was 4.44 z-score with GST-Ap-NF-kB RHD; 3.67 z-score in test [1]; 2.18 z-score with GST-Co-NF-kB; 3.3 z-score in the test with GST-Dm-Relish; 4.81 z-score with GST-Aq-NF-kB.

With “CCGATTAACATCAGGTATTCCCATGATGTTAATCGGGTCTTGATTCGCTTGACGCTGCTG”, the binding signal came out at 3.43 z-score in the test with GST-Ap-NF-kB RHD; 2.67 z-score in test [1]; 2.14 z-score with GST-Co-NF-kB; 7.54 z-score with GST-Dm-Relish; 4.66 z-score in the test with GST-Aq-NF-kB.

“CCGATTAACATCAAGTTTTCCCATGATGTTAATCGGGTCTTGATTCGCTTGACGCTGCTG”: the binding signal with GST-Ap-NF-kB RHD was 2.53 z-score; in test [1], 3.86 z-score; in the test with GST-Co-NF-kB, 4.78 z-score; in the test with GST-Dm-Relish, 1.42 z-score; with GST-Aq-NF-kB, 2.83 z-score.

Consider “CCGATTAACATCAGAACTTTCCCTGATGTTAATCGGGTCTTGATTCGCTTGACGCTGCTG”, for which the binding signal with GST-Ap-NF-kB RHD is 4.2 z-score; in test [1], 6.87 z-score; with GST-Co-NF-kB it was 3.78 z-score; in the test with GST-Dm-Relish, 2.67 z-score; with GST-Aq-NF-kB, 7.19 z-score.

For the sequence “CCGATTAACATCAGGGGATCCCATGATGTTAATCGGGTCTTGATTCGCTTGACGCTGCTG”, the binding signal in the test with GST-Ap-NF-kB RHD was determined as 7.15 z-score; in test [1], 5.1 z-score; with GST-Co-NF-kB, 2.81 z-score; in the test with GST-Dm-Relish it was 10 z-score; with GST-Aq-NF-kB, 4.95 z-score.

For the sequence “CCGATTAACATCAGGGAAACCCATGATGTTAATCGGGTCTTGATTCGCTTGACGCTGCTG”, the binding signal amounted to 3.64 z-score with GST-Ap-NF-kB RHD; 4.19 z-score in test [1]; 2.54 z-score with GST-Co-NF-kB; 8.17 z-score in the test with GST-Dm-Relish; 4.85 z-score in the test with GST-Aq-NF-kB.

Take “CCGATTAACATCATAAAATCCCATGATGTTAATCGGGTCTTGATTCGCTTGACGCTGCTG”: the binding signal with GST-Ap-NF-kB RHD is 2.43 z-score; in test [1] it was 2.92 z-score; with GST-Co-NF-kB, 1.47 z-score; with GST-Dm-Relish it was 6.55 z-score; with GST-Aq-NF-kB it was 3.1 z-score.

As to “CCGATTAACATCAGGGATTTCCATGATGTTAATCGGGTCTTGATTCGCTTGACGCTGCTG”, the binding signal in the test with GST-Ap-NF-kB RHD came to 4.13 z-score; in test [1], 3.8 z-score; in the test with GST-Co-NF-kB it was 1.29 z-score; in the test with GST-Dm-Relish, 7.94 z-score; with GST-Aq-NF-kB it was 5.39 z-score.

As for “CCGATTAACATCACTTTACCCCCTGATGTTAATCGGGTCTTGATTCGCTTGACGCTGCTG”, the binding signal was determined as 4.02 z-score in the test with GST-Ap-NF-kB RHD; 2.61 z-score in test [1]; 6.83 z-score in the test with GST-Co-NF-kB; 2.27 z-score with GST-Dm-Relish; 3.05 z-score in the test with GST-Aq-NF-kB.

As to “CCGATTAACATCAGGGAGCTCCCTGATGTTAATCGGGTCTTGATTCGCTTGACGCTGCTG”, the binding signal is 4.49 z-score with GST-Ap-NF-kB RHD; 3.24 z-score in test [1]; 1.46 z-score with GST-Co-NF-kB; 3.76 z-score in the test with GST-Dm-Relish; 6.36 z-score with GST-Aq-NF-kB.

For the sequence “CCGATTAACATCAATTCCCAAGGTGATGTTAATCGGGTCTTGATTCGCTTGACGCTGCTG”, the binding signal with GST-Ap-NF-kB RHD was determined as 1.3 z-score; in test [1], 1.9 z-score; in the test with GST-Co-NF-kB it was 2.02 z-score; in the test with GST-Dm-Relish it was 1.17 z-score; with GST-Aq-NF-kB it was 1.55 z-score.

In the case of “CCGATTAACATCAGGAAGTTCCCTGATGTTAATCGGGTCTTGATTCGCTTGACGCTGCTG”, the binding signal in the test with GST-Ap-NF-kB RHD came out at 4.78 z-score; in test [1] it was 5.36 z-score; in the test with GST-Co-NF-kB, 2.57 z-score; in the test with GST-Dm-Relish, 4.82 z-score; with GST-Aq-NF-kB, 7.74 z-score.

Turning to “CCGATTAACATCAGGCGTCCCCCTGATGTTAATCGGGTCTTGATTCGCTTGACGCTGCTG”, the binding signal in the test with GST-Ap-NF-kB RHD stood at 5.61 z-score; in test [1], 5.07 z-score; with GST-Co-NF-kB, 4.12 z-score; with GST-Dm-Relish it was 3.92 z-score; with GST-Aq-NF-kB, 4.77 z-score.
